# AMA1-RON2 inh = inhibitors of Plasmodium falciparum AMA1-RON2 interaction; AlphaScreen AMA1-biotinylated RON2 peptide binding; Potency, µM (series often up to 58.2 µM), for the others: at the top dose activity change, negative = inhibition, most hits filed as inhibitors; actives 0.2% (n = 360,000); AID 720542;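 further: 0% = vehicle wells and -100% = peptide control; nearly all actives have a fitted effect of over 45% in size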
#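 AMA1 (3D7) with his tag at 25 nM final met compounds first, then biotinylated RON2 peptide at 25 nM; detection used donor plus acceptor beads, 10 µg/mL apiece, read by AlphaScreen after 30 min at room temperature.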
# Sm TGR inh = S. mansoni TGR enzyme inhibition. Q962Y6. purified TGR, DTNB reduction, TNB absorbance 405 nm. Potency, µM (top dose mostly 114 µM), without a hit: at the top dose activity change, negative = inhibition, most hits filed as inhibitors. actives 3% (n = 360,000). AID 485364; further: nearly all actives have a fitted effect of over 60% in size
#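 Kinetic colorimetric format: TGR-catalysed, NADPH-driven DTNB reduction monitored via TNB absorbance. Enzyme dispensed at 20 nM; compound exposure 15 min at room temperature before reaction start.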
# LmPK inhibitor = inhibitors of Leishmania mexicana pyruvate kinase | Q27686 | purified LmPK, Kinase-Glo ATP luminescence, 1 h | Potency, µM (series often up to 57.5 µM), without a hit: top-dose activity change, negative = inhibition, usual class: inhibitors | actives 0.37% (n = 290,000)
# Target sequence (Q27686 whole entry, looked up): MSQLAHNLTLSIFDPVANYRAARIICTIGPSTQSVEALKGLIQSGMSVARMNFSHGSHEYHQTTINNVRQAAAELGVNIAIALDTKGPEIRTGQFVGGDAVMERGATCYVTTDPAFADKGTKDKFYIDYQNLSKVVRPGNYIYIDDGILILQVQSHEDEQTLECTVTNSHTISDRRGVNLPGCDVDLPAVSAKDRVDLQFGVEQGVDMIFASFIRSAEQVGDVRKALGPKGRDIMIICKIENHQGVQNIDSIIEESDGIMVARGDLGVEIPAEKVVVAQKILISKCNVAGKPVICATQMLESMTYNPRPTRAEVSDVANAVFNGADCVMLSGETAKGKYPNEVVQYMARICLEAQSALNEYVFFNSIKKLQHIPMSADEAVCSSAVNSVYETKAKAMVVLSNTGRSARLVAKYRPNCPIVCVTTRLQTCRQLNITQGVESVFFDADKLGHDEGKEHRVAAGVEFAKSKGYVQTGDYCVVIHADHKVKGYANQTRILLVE
#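 Purified LmPK (0.1 nM) with 0.5 mM PEP and 0.1 mM ADP in imidazole buffer pH 7.2 with MgCl2/KCl, 1 h at room temperature. ATP formed was read by luciferase luminescence and normalized to no-enzyme and uninhibited controls.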
# Tb PYK inh = T. brucei pyruvate kinase inhibition | Q57TT1 | TbPYK enzyme, Kinase-Glo Plus ATP luminescence, 45 min | Potency, µM (top dose mostly 76.8 µM), inactives show at the top dose activity, negative = inhibition, most hits filed as inhibitors | actives 0.12% (n = 410,000); further: nearly all actives have a fitted effect of over 50% in size
#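 ADP (130 uM final) triggers the TbPYK reaction after compound addition; incubation is 45 min at room temperature. Kinase-Glo Plus is then added and luminescence imaged. Normalized data are fitted to concentration-effect curves.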
# RE007 growth inh = less growth of the S. pombe RE007 Vpr strain; S. pombe RE007 Vpr strain, BacTiter-Glo ATP luminescence, 24 h; Potency, µM (series often up to 92.2 µM), inactives show at the highest dose activity change, negative = less growth, hits mostly inhibitors; actives 0.21% (n = 360,000); AID 651644; active means well fitted falling curve with a large enough effect; inconclusive means small, poorly fitted or top-dose-only effect; inactive means no such curve, though single readings can be large or run the other way; further: nearly all actives have a fitted effect of over 50% in size
#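 Fission yeast RE007 carrying one integrated HIV-1 vpr copy, seeded at OD 0.01 in PMG+AL medium with 23 nL pinned compound. Grown 24 h at 30 degrees; viability read by BacTiter-Glo luminescence after 5 min.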
# Active calls of the source: *; ? = inconclusive; nt = no result given; [ ] = dose if it differs, or a comment. A selection: hits, their analogues and other compounds. The true share with any hit is near 3.2%. Unless noted, the call rests on the fitted dose curve; in most records, active means well fitted curve in the direction sought with a large enough effect; inconclusive means small, poorly fitted or top-dose-only effect, or another doubt; inactive means no such curve, though single readings can be large; an effect the other way counts as inactive or inconclusive. Unless noted, on the % scale 0 is the no-effect control and ±100 the full control effect; potency means the concentration at half of the fitted maximal effect.
SMILES,AMA1-RON2 inh,Sm TGR inh,LmPK inhibitor,Tb PYK inh,RE007 growth inh
Oc1c(Cl)cc(Cl)cc1/C=N/c1nc(-c2ccc(Cl)cc2)cs1,20%,?,3%,3%,-25%
C=C(C)CNC(=S)Nc1cccc(N)n1,-7%,2.8µM*,1%,-18%,?
CCOc1ccc(NC(c2ccccc2)P(=O)(OC)OC)cc1 (stereo not drawn),-19%,16µM*,-6%,-8%,-2%
Oc1ccccc1C1Nc2cccc3cccc(c23)N1,-4%,18µM*,-1%,-10%,-7%
NC(N)=Nc1ccc2[nH]c3c(c2c1)C[C@@]1(O)[C@H]2Cc4ccc(O)c5c4[C@@]1(CCN2CC1CC1)[C@H]3O5,-23%,0.79µM*,nt,-43%,?
O=C(CCSCc1cnn(-c2ccccc2)c1-n1cccc1)NCc1ccccc1F,nt,-11%,nt,2%,nt
COC(=O)c1ccccc1NC(=O)Cn1c(=O)n(CCCC(=O)NCc2ccccc2OC)c(=O)c2ccccc21,nt,10%,nt,0%,nt
Cn1c(=O)c2c(-c3ccc(C(C)(C)C)cc3)n(CC3CCCO3)cc2n(C)c1=O (stereo not drawn),-7%,?,-5%,-2%,19%
Cc1ccc2[nH]c(=O)c(CN(Cc3ccco3)C(=O)c3cccs3)cc2c1,nt,-13%,4%,nt,nt
C#CCOCCOCCOCCNc1nc(N2CCN(C(=O)[C@H](CCC(=O)O)n3cc(C(N)[C@H](C)CC)nn3)CC2)nc(N2CCN(C(=O)[C@H](Cc3ccc(O)cc3)n3cc(C(N)[C@H](C)CC)nn3)CC2)n1 (stereo partly drawn),13%,50µM*,4%,3%,-12%
CC(C)c1cc(-c2nc(-c3ccc(Cl)cc3)no2)n[nH]1,nt,-2%,nt,1%,nt
Cc1cc(C)c2cc(C(c3nnnn3CC3CCCO3)N3CCN4CCCC4C3)c(=O)[nH]c2c1 (stereo not drawn),0%,22µM*,5%,-7%,-2%
CCc1c(C)sc2c1CCN(Cc1cccc(F)c1)C2c1ccccc1 (stereo not drawn),nt,-5%,nt,1%,nt
COc1ccccc1CN1CC(C(=O)NCCc2ccc(C)o2)CCC1=O (stereo not drawn),5%,25µM*,10%,-13%,6%
O=C(/C=C/c1ccco1)NC(=S)Nc1ccc(Cl)cn1,32%,35µM*,3%,-17%,?
Cc1ccc(C)c2[nH]c(=O)c(CN(CCN3CCOCC3)Cc3nnnn3CC3CCCO3)cc12 (stereo not drawn),0%,20µM*,2%,-10%,8%
NC(=O)C1CCN(C2CC(=O)N(c3ccc(F)c(Cl)c3)C2=O)CC1 (stereo not drawn),-9%,25µM*,-6%,1%,10µM*
Cc1oc(-c2cccc(Cl)c2)nc1CS(=O)(=O)CC(=O)NCc1ccccc1Cl,nt,?,nt,4%,nt
COC(=O)C1=NN(N=O)C2(CC(=O)N(c3cc(C)cc(C)c3)C2=O)C1 (stereo not drawn),21%,25µM*,1%,nt,-4%[3.69 µM]
O=C(O)c1ccc(NC2=C/C(=N/S(=O)(=O)c3cccs3)c3ccccc3C2=O)cc1,?,nt,nt,-10%,?
S=C(NCc1ccc(Cl)cc1)Nc1ccncc1,-15%,35µM*,0%,-6%,3%
OCCCc1nc2n(n1)C(c1cccs1)C=C(c1ccc(Br)cc1)N2 (stereo not drawn),nt,25µM*,-4%,nt,nt
COc1ccccc1CCNC(=O)C1CCC(=O)N(Cc2ccccc2OC)C1 (stereo not drawn),-8%,0%,0%,1%,-15%
COc1ccc(NC(=S)NC(=O)Cc2ccccc2)c(OC)c1,12%,10µM*,-1%,-2%,22%
CNCc1ccccc1Sc1ccc(O)c(O)c1,?,22µM*,-12%,-18%,0%
SMILES,AMA1-RON2 inh,Sm TGR inh,LmPK inhibitor,Tb PYK inh,RE007 growth inh
CCCc1[nH][nH]c(=O)c1C(c1ccccc1)C(C#N)C#N (stereo not drawn),2%,2.5µM*,6%,-10%,3%
Cc1cc(C)cc(C(=O)NCc2ccc3c(c2)OCO3)c1,4%,-20%,5%,-1%,26%
Cc1ccc(Cn2c(=O)n(-c3cc(C)cc(C)c3)c(=O)c3oc4ccccc4c32)cc1,nt,0%,nt,2%,nt
Oc1c(C(c2ccccc2)N2CCN(c3cccc(Cl)c3)CC2)sc2nc(-c3ccco3)nn12 (stereo not drawn),nt,-1%,nt,-3%,nt
COC(=O)CSc1nnc(CSc2nc(C)cc(C)n2)n1Cc1ccco1,5%,40µM*,5%,1%,3%
Cc1ccc(C(=O)Nc2nnc(S(=O)(=O)N(C)Cc3ccco3)s2)cc1,nt,10%,nt,?,nt
S=c1[nH]nc(-c2ccco2)n1-c1ccc(Cl)cc1,83%,30%,18µM*,?,4%
N#CC(=C=[N-])c1nc2ccccc2nc1-[n+]1cccc(NC(=O)c2ccccc2)c1,0%,40µM*,-23%,-2%,-5%
O=C(Cn1cnc2sc(-c3ccccc3)cc2c1=O)NCc1ccccc1,5%,2%,8%,-2%,0%
O=C(CCS(=O)(=O)c1cccc2nonc12)NC1CCCCCC1,5%,45µM*,-9%,-1%,5%
Cc1ccc2nc(N)[nH]c(=O)c2c1Sc1ccncc1,nt,nt,nt,0%,nt
CCCCc1c(-c2cccc(Cl)c2)ncn1CCc1ccccc1OC,-12%,nt,nt,8%,45µM*
COc1cc(C2NC(=O)N(C)C(C)=C2C(=O)OCc2ccccc2)cc(Br)c1O (stereo not drawn),2%,-5%,-2%,1%,1%
O=C(NC1CCN(Cc2ccccc2)CC1)c1ccc(Cn2c(=O)c3ccccc3n(Cc3ccc(F)cc3)c2=O)cc1,nt,0%,nt,0%,nt
Cc1cc(C)c(NC(=O)CN2C(=O)c3cccnc3Oc3ccc(C)cc32)c(C)c1,nt,-3%,nt,-3%,nt
Cc1cccc(OCC(=O)Nc2c(C(=O)N3CCN(c4ccccc4)CC3)oc3ccccc23)c1,nt,7%,nt,-2%,nt
CCOc1ccccc1CN1CCc2nc(Nc3ccc4c(c3)OCCO4)ncc2C1,nt,-4%,nt,-1%,nt
COC(=O)CSc1[nH]c2ccccc2c1[N+](=O)[O-],14%,50µM*,-2%,-2%,-4%
O=C(/C=C/N1CCOCC1)c1coc2ccccc12,14%,79µM*,-19%,7%,4%
COc1ccccc1CNC(=O)CS(=O)Cc1nc(-c2ccc(OC)c(OC)c2)oc1C (stereo not drawn),-8%,?,-2%,-4%,9%
Cc1cc(Br)ccc1NC(=O)CCS(=O)(=O)c1cccc2nonc12,3%,-2%,13%,6%,-3%
CCCCS(=O)(=O)N1CCc2nc(-c3ccccc3)c3c(c2C1)CO[C@@H](C)C3,nt,nt,-2%[11.5 µM],nt,nt
Cc1ccc(C)c(N(C(=O)Cn2nnc3ccccc32)C(C(=O)NCc2ccco2)c2ccncc2)c1 (stereo not drawn),-5%,-31%,9%,-6%,16%
Cc1cccc(N(Cc2cc3ccc(C)cc3[nH]c2=O)C(=O)c2ccco2)c1,-5%,4.5µM*,7%,-24%,-6%

# Screening results: PubChem BioAssay, National Center for Advancing Translational Sciences (NCATS)
